From PubChem
KB-V1 MDR tox: KB-V1 MDR subline cytotoxicity. Potency, µM (titrated, usually from 46.1 µM), usual class: cytotoxic. actives 3.4% (n = 400,000). KB-V1 MDR cells viability, CellTiter-Glo, 72 h; further: nearly all actives have a fitted effect of over 60% in size
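Drug-selected KB-V1 cells, grown in DMEM lacking phenol red with 10% FBS, receive compound titrations; after three days at 37 degrees C, surviving cell ATP is quantified by CellTiter-Glo luminescence and responses normalized and curve-fitted.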
MCF10A rerep: inducers of DNA re-replication in MCF 10A breast cells; actives 2.9% (n = 350,000); Potency, µM (series often up to 46.1 µM), usual class: activators; MCF 10A DNA re-replication, Hoechst nuclear intensity, 48 h; further: nearly all actives have a fitted effect of over 50% in size
DRD3 antagonist: D3 dopamine receptor (human) antagonism | P35462 | D3R cells, DiscoveRx beta-arrestin luminescence, antagonist mode; stronger effect = lower value | max response, negative = inhibition, % | actives 2.5% (n = 360,000) | AID 652054; in the data active means max response below about -50%; inconclusive means no clear call, values can overlap the other calls
Target sequence (P35462 whole entry, looked up): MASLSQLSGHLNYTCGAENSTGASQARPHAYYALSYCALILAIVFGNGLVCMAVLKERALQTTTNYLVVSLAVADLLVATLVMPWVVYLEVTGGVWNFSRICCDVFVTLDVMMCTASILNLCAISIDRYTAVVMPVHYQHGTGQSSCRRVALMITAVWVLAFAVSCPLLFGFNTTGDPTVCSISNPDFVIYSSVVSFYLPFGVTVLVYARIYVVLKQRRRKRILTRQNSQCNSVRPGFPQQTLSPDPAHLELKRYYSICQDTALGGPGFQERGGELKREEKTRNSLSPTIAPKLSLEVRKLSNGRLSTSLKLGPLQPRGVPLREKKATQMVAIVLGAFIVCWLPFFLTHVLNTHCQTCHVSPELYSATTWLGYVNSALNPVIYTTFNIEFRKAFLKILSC
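Cells expressing the human receptor were seeded at 1500 cells/well, incubated overnight at 37 degrees C in 5% CO2, then exposed to library compounds with dopamine controls for 90 minutes at 37 degrees C before luminescent detection.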
SW480 rerep: inducers of DNA re-replication in SW480 colon cancer cells | Potency, µM (top dose mostly 46.1 µM), hits mostly activators | AID 624297 | actives 1.8% (n = 340,000) | SW480 DNA re-replication, Hoechst DNA content imaging, 48 h; further: nearly all actives have a fitted effect of over 55% in size
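Quantitative HTS format with DMSO vehicle controls; 48 hr drug incubation at 37 C, then 40 min Hoechst staining and scanning imager measurement at 405 nm excitation.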
DRD3 agonist: activates the human D3 dopamine receptor; max activation, %; D3R DiscoveRx beta-arrestin cells, luminescence, 90 min; P35462; actives 0.58% (n = 410,000); in the data active means max activation above about 30%
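Agonist-mode cell screen: cells plated at 1500/well and incubated overnight at 37 °C, then exposed to library compounds for 90 min at 37 °C. Detection reagent was added for 30–60 min at room temperature, and luminescence was read.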
KB-3-1 tox: KB-3-1 parental cell cytotoxicity; KB-3-1 viability, CellTiter-Glo ATP luminescence, 72 h; AID 1347075; actives 1.4% (n = 400,000); Potency, µM (series often up to 46.1 µM), usual class: cytotoxic; further: nearly all actives have a fitted effect of over 60% in size
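Cytotoxicity in the drug-sensitive parental line KB-3-1 was scored as loss of CellTiter-Glo luminescence following 72 h incubation with compound. Values come from curve fitting of normalized concentration-response data.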
Of the large screens only hits and unclear results are named; the others gave an inactive call. In the library only some 8.9% were active in any assay of this set; here they are far more common. Unless noted, the call rests on the fitted dose curve; in most records, active means well fitted curve in the direction sought with a large enough effect; inconclusive means small, poorly fitted or top-dose-only effect, or another doubt; inactive means no such curve, though single readings can be large; an effect the other way counts as inactive or inconclusive.

Cc1nc(SCc2ccc(Cl)cc2)ncc1C(=O)O	none
CC(=O)c1cccc(NS(=O)(=O)c2cccc(S(=O)(=O)c3ccc(Br)cc3)c2)c1	KB-3-1 tox inconclusive (no result: MCF10A rerep, DRD3 antagonist, SW480 rerep)
Cc1c(N/N=C(\C#N)C(=O)c2ccccc2)c(=O)n(-c2ccccc2)n1C	KB-V1 MDR tox inconclusive, DRD3 antagonist -68, SW480 rerep inconclusive, KB-3-1 tox inconclusive
CCN(CCN(C)C)C(=O)Cn1ncc2c([nH]c3ccc(C)cc32)c1=O	none (no result: MCF10A rerep, DRD3 antagonist, SW480 rerep)
COc1ccc(-c2cc3ccccc3n2CC(O)CN2CCC(C)CC2)cc1 (configuration not stated)	DRD3 antagonist -111
CCOc1ccc(-c2nnc(SCC(=O)c3ccc(F)cc3)n2-c2ccccc2)cc1	none (no result: KB-V1 MDR tox, MCF10A rerep, DRD3 antagonist, SW480 rerep, KB-3-1 tox)
CCOC(=O)c1sc(NC(=O)CSc2ncn[nH]2)c(C#N)c1C	MCF10A rerep 2.9µM, SW480 rerep 9.2µM
C=CCn1c(SCc2ccccc2C#N)nnc1-c1cc(Br)ccc1O	KB-V1 MDR tox 3.7µM, MCF10A rerep inconclusive, KB-3-1 tox inconclusive
COc1cccc(-c2cc(C(=O)Nc3c(C)nn(Cc4ccccc4Cl)c3C)no2)c1	none (no result: MCF10A rerep, DRD3 antagonist, SW480 rerep)
COC(=O)C(CCSC)NC(=O)Cn1ncc2c([nH]c3ccccc32)c1=O (configuration not stated)	none (no result: MCF10A rerep, DRD3 antagonist, SW480 rerep)
O=C1C2C3C=CC(C3)C2C(=O)N1/N=C/c1cc(Br)cc([N+](=O)[O-])c1O (configuration not stated)	KB-V1 MDR tox inconclusive, MCF10A rerep inconclusive, DRD3 antagonist -68
C=CCn1c(-c2sc3nc(C)cc(C)c3c2N)n[nH]c1=S	MCF10A rerep 9.2µM
COc1cc(N=C2C(=O)N3c4c(cccc42)C(C)=CC3(C)C)cc(OC)c1	KB-V1 MDR tox inconclusive, SW480 rerep 21µM
Cc1cc(C)c2c(=O)nc(SCc3ccccc3C)n(C3CC3)c2n1	none (no result: MCF10A rerep, DRD3 antagonist, SW480 rerep)
CCOC(=O)c1[nH]c(C)c(CCC(=O)NCc2ccc(C)cc2)c1C	none (no result: MCF10A rerep, DRD3 antagonist, SW480 rerep)
CC(C)c1nc(SCC(=O)c2ccc(F)cc2)c2ccccc2n1	MCF10A rerep 3.3µM, SW480 rerep inconclusive
Cc1ccc(C(=O)CSc2nc(C(C)C)nc3ccccc23)cc1	none
COc1cc(/C=C(\C#N)C(=O)c2ccc(O)c(O)c2)cc(I)c1O	DRD3 agonist 40
COc1ccccc1CN(C)C(=O)c1cc(-c2cc(OC)c(OC)c(OC)c2)nc2ccccc12	KB-V1 MDR tox inconclusive, MCF10A rerep inconclusive
COc1ccc(C2C(C#N)=C(N)OC3=C2C(=O)CC(C)(C)C3)cc1OC (configuration not stated)	none
CC(OC(=O)C1CCN(S(=O)(=O)c2ccc(C(C)(C)C)cc2)CC1)C(=O)N(C)C1CCCCC1 (configuration not stated)	MCF10A rerep inconclusive
CCc1ccc(CN(C(=O)c2ccc(OC)cc2)C2CCS(=O)(=O)C2)cc1 (configuration not stated)	none (no result: MCF10A rerep, DRD3 antagonist, SW480 rerep)
COC(=O)C(CC(C)C)N(Cc1cc(OC)cc(OC)c1)S(=O)(=O)c1ccccc1Br (configuration not stated)	SW480 rerep 21µM
COc1ccc2c(c1)CCC1C2=NN(/C(C)=C/C(C)=O)C1c1cccc(F)c1 (configuration not stated)	KB-V1 MDR tox inconclusive, MCF10A rerep inconclusive, DRD3 antagonist -58.0, SW480 rerep inconclusive
CC(=O)c1ccc(S(=O)(=O)NCC(=O)N2CCN(C/C=C/c3ccccc3)CC2)cc1	KB-V1 MDR tox 18µM, DRD3 agonist 43
COC(=O)c1ccccc1NC(=O)CSCC(=O)Nc1ccccc1OC	KB-V1 MDR tox 9.2µM
CCOc1ccc(Nc2nnc(SCc3nc4ccccc4c(=O)[nH]3)s2)cc1	MCF10A rerep 10µM, DRD3 antagonist -62
N#Cc1ccc(C(=O)NC(=S)NC2CCCCC2)cc1	DRD3 antagonist -55, SW480 rerep inconclusive
S=c1[nH]nc(C2CCCCC2)n1/N=C/c1ccc(Cl)cc1	MCF10A rerep inconclusive, SW480 rerep inconclusive
COc1ccc(N2C(=O)CSC2c2cccs2)cc1 (configuration not stated)	KB-V1 MDR tox inconclusive, MCF10A rerep inconclusive, SW480 rerep 18µM
CC(=C(CCOC(=O)C(C)C)SSC(CCOC(=O)C(C)C)=C(C)N(C=O)Cc1cnc(C)nc1N)N(C=O)Cc1cnc(C)nc1N	none (no result: KB-V1 MDR tox, MCF10A rerep, DRD3 antagonist, SW480 rerep, KB-3-1 tox)
